Results from PubChem BioAssay AID1159580 (chemical genetic matrix, 2015).
Where “and” joins values, the source holds several entries; their conditions need not be identical. Equal values may be shown once. Among all 5,500 compounds or so, about 2,000 (36%) were called active. About 18% were inconclusive and are not listed. No stated cut-off is given here; in the data, active means normalized growth mostly below about 0.91 (no sharp cut-off); inconclusive means no clear call, values can overlap the other calls; inactive means mostly above about 0.92. This is one part of the list. A structure can be active in one record and inactive in another.

Assay: chemical genetic growth profiling, strain panel (AID 1159580);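 further: tested at 20 µM; growth read once vehicle control cultures reached saturation at 30 °C; 1 = growth at the plate median or of vehicle wells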
Conditions: growth OD

Measured: normalized growth

CN1CCN(CCCN2c3ccccc3Sc3ccc(C(F)(F)F)cc32)CC1
active: S. cerevisiae deletion strains, locus YJR075W, strain HOC1, stronger effect = lower value 0.0765 and 0.787 | S. cerevisiae deletion strains, locus YKL009W, strain mrt4, stronger effect = lower value 0.875 | S. cerevisiae deletion strains, locus YKL160W, strain elf1, stronger effect = lower value 0.0849 | S. cerevisiae deletion strains, locus YKL190W, strain CNB1, stronger effect = lower value 0.0505 | S. cerevisiae deletion strains, locus YKR001C, strain vps1, stronger effect = lower value 0.0668 | S. cerevisiae deletion strains, locus YKR026C, strain gcn3, stronger effect = lower value 0.0825 | S. cerevisiae deletion strains, locus YKR091W, strain srl3, stronger effect = lower value 0.073 | S. cerevisiae deletion strains, locus YLL001W, strain dnm1, stronger effect = lower value 0.0784 | S. cerevisiae deletion strains, locus YLL026W, stronger effect = lower value 0.0619 | S. cerevisiae deletion strains, locus YLL041C, strain sdh2, stronger effect = lower value 0.0714 | S. cerevisiae deletion strains, locus YLR027C, strain aat2, stronger effect = lower value 0.0651 | S. cerevisiae deletion strains, locus YLR039C, strain RIC1, stronger effect = lower value 0.105 | S. cerevisiae deletion strains, locus YLR058C, strain SHM2, stronger effect = lower value 0.0587 | S. cerevisiae deletion strains, locus YLR102C, strain apc9, stronger effect = lower value 0.0738 | S. cerevisiae deletion strains, locus YLR221C, strain rsa3, stronger effect = lower value 0.0717 | S. cerevisiae deletion strains, locus YLR258W, strain gsy2, stronger effect = lower value 0.0705 | S. cerevisiae deletion strains, locus YLR262C, strain YPT6 (second series), stronger effect = lower value 0.0947 | S. cerevisiae deletion strains, locus YLR262C, strain YPT6, stronger effect = lower value 0.129 | S. cerevisiae deletion strains, locus YLR268W, strain sec22, stronger effect = lower value 0.0809 | S. cerevisiae deletion strains, locus YLR320W, strain mms22, stronger effect = lower value 0.0931 | S. cerevisiae deletion strains, locus YLR330W, strain CHS5, stronger effect = lower value 0.0585 | S. cerevisiae deletion strains, locus YLR342W, strain FKS1 (second series), stronger effect = lower value 0.0849 | S. cerevisiae deletion strains, locus YLR342W, strain FKS1, stronger effect = lower value 0.0733 | S. cerevisiae deletion strains, locus YLR357W, strain rsc2, stronger effect = lower value 0.148 | S. cerevisiae deletion strains, locus YLR370C, strain arc18, stronger effect = lower value 0.0604 | S. cerevisiae deletion strains, locus YLR371W, strain rom2, stronger effect = lower value 0.0675 | S. cerevisiae deletion strains, locus YLR384C, strain iki3, stronger effect = lower value 0.0666 | S. cerevisiae deletion strains, locus YLR418C, strain cdc73, stronger effect = lower value 0.125 | S. cerevisiae deletion strains, locus YML016C, strain PPZ1, stronger effect = lower value 0.0583 | S. cerevisiae deletion strains, locus YML032C, strain rad52, stronger effect = lower value 0.0831 | S. cerevisiae deletion strains, locus YML120C, strain ndi1, stronger effect = lower value 0.0683 | S. cerevisiae deletion strains, locus YML124C, strain tub3, stronger effect = lower value 0.0843 | S. cerevisiae deletion strains, locus YMR058W, strain fet3, stronger effect = lower value 0.0611 | S. cerevisiae deletion strains, locus YMR078C, strain ctf18, stronger effect = lower value 0.239 | S. cerevisiae deletion strains, locus YMR125W, strain sto1, stronger effect = lower value 0.0897 | S. cerevisiae deletion strains, locus YMR129W, stronger effect = lower value 0.061 | S. cerevisiae deletion strains, locus YMR205C, strain PFK2, stronger effect = lower value 0.199 | S. cerevisiae deletion strains, locus YMR223W, strain ubp8, stronger effect = lower value 0.0945 | S. cerevisiae deletion strains, locus YMR231W, strain pep5, stronger effect = lower value 0.0666 | S. cerevisiae deletion strains, locus YMR307W, strain GAS1, stronger effect = lower value 0.122 and 0.848 | S. cerevisiae deletion strains, locus YNL067W, strain RPL9B, stronger effect = lower value 0.0685 | S. cerevisiae deletion strains, locus YNL071W, strain lat1, stronger effect = lower value 0.0775 | S. cerevisiae deletion strains, locus YNL128W, strain TEP1, stronger effect = lower value 0.0773 | S. cerevisiae deletion strains, locus YNL153C, strain GIM3, stronger effect = lower value 0.0603 and 0.583 | S. cerevisiae deletion strains, locus YNL175C, strain NOP13, stronger effect = lower value 1.15 [resistant] | S. cerevisiae deletion strains, locus YNL209W, strain ssb2, stronger effect = lower value 0.0693 | S. cerevisiae deletion strains, locus YNL224C, strain SQS1, stronger effect = lower value 1.11 [resistant] | S. cerevisiae deletion strains, locus YNL233W, strain BNI4, stronger effect = lower value 0.0609 | S. cerevisiae deletion strains, locus YNL248C, strain rpa49, stronger effect = lower value 0.102 | S. cerevisiae deletion strains, locus YNL307C, strain MCK1, stronger effect = lower value 0.0726 | S. cerevisiae deletion strains, locus YNL322C, strain KRE1, stronger effect = lower value 0.0571 | S. cerevisiae deletion strains, locus YNR049C, strain mso1, stronger effect = lower value 0.0676 | S. cerevisiae deletion strains, locus YNR052C, strain pop2, stronger effect = lower value 0.0713 | S. cerevisiae deletion strains, locus YOL006C, strain TOP1, stronger effect = lower value 0.119 | S. cerevisiae deletion strains, locus YOL012C, strain htz1 0.176 | S. cerevisiae deletion strains, locus YOL147C, strain pex11, stronger effect = lower value 0.0736 | S. cerevisiae deletion strains, locus YOR001W, strain rrp6, stronger effect = lower value 0.0923 | S. cerevisiae deletion strains, locus YOR061W, strain CKA2, stronger effect = lower value 0.0554 | S. cerevisiae deletion strains, locus YOR069W, strain VPS5, stronger effect = lower value 0.112 | S. cerevisiae deletion strains, locus YOR070C, strain gyp1, stronger effect = lower value 0.0657 | S. cerevisiae deletion strains, locus YOR080W, strain dia2, stronger effect = lower value 0.0771 | S. cerevisiae deletion strains, locus YOR083W, strain WHI5 (second series), stronger effect = lower value 0.748 | S. cerevisiae deletion strains, locus YOR083W, strain WHI5, stronger effect = lower value 0.0778 | S. cerevisiae deletion strains, locus YOR106W, strain vam3, stronger effect = lower value 0.0723 | S. cerevisiae deletion strains, locus YOR136W, strain idh2, stronger effect = lower value 0.0795 | S. cerevisiae deletion strains, locus YOR144C, strain elg1, stronger effect = lower value 0.0731 | S. cerevisiae deletion strains, locus YOR184W, strain ser1, stronger effect = lower value 0.0849 | S. cerevisiae deletion strains, locus YOR265W, strain rbl2, stronger effect = lower value 0.0652 | S. cerevisiae deletion strains, locus YOR270C, strain vph1, stronger effect = lower value 0.136 | S. cerevisiae deletion strains, locus YOR290C, strain snf2, stronger effect = lower value 0.0834 | S. cerevisiae deletion strains, locus YOR316C, strain cot1, stronger effect = lower value 0.0693 | S. cerevisiae deletion strains, locus YPL051W, strain arl3, stronger effect = lower value 0.12 | S. cerevisiae deletion strains, locus YPL055C, strain LGE1, stronger effect = lower value 0.072 and 0.65 | S. cerevisiae deletion strains, locus YPL078C, strain atp4, stronger effect = lower value 0.161 | S. cerevisiae deletion strains, locus YPL106C, strain sse1, stronger effect = lower value 0.104 | S. cerevisiae deletion strains, locus YPL240C, strain hsp82, stronger effect = lower value 0.0671 | S. cerevisiae deletion strains, locus YPL241C, strain CIN2, stronger effect = lower value 0.0575 | S. cerevisiae deletion strains, locus YPR119W, strain clb2, stronger effect = lower value 0.079 | S. cerevisiae deletion strains, locus YPR163C, strain tif3, stronger effect = lower value 0.0727 | S. cerevisiae deletion strains, locus YPR167C, strain met16, stronger effect = lower value 0.0761 | S. cerevisiae deletion strains, strain wtn01, stronger effect = lower value 0.073 | S. cerevisiae strains, strain wild type, stronger effect = lower value 0.0552
0.122 (active) and 1 (inactive): S. cerevisiae deletion strains, locus YMR263W, strain SAP30, stronger effect = lower value
inactive: S. cerevisiae deletion strains, locus YKL068W, stronger effect = lower value 0.984 | S. cerevisiae deletion strains, locus YKL085W, strain MDH1 (second series), stronger effect = lower value 0.957 | S. cerevisiae deletion strains, locus YKL085W, strain MDH1, stronger effect = lower value 0.957 | S. cerevisiae deletion strains, locus YLR113W, strain HOG1, stronger effect = lower value 0.941 | S. cerevisiae deletion strains, locus YNL183C, strain NPR1, stronger effect = lower value 0.91 | S. cerevisiae deletion strains, locus YNL197C, strain WHI3, stronger effect = lower value 1.08 | S. cerevisiae deletion strains, locus YNL250W, strain rad50, stronger effect = lower value 0.968 | S. cerevisiae deletion strains, locus YNL271C, strain bni1, stronger effect = lower value 0.982 | S. cerevisiae deletion strains, locus YNL298W, strain CLA4, stronger effect = lower value 0.938 | S. cerevisiae deletion strains, locus YNL322C, strain KRE1 (second series), stronger effect = lower value 0.978 | S. cerevisiae deletion strains, locus YOR231W, strain MKK1, stronger effect = lower value 0.939 | S. cerevisiae deletion strains, locus YPL256C, strain CLN2, stronger effect = lower value 0.914 | S. cerevisiae deletion strains, locus YPR141C, strain kar3, stronger effect = lower value 0.98
